Source: PubChem BioAssay (NCATS)
Inconclusive results are not listed. Unless noted, calls come from the whole dose curve; as a rule, active = well fitted curve in either direction with a large enough effect (not every such curve was filed as active); inconclusive = small, poorly fitted or top-dose-only effect, or another doubt; inactive = flat fitted curve, though single readings scatter.

How the values were obtained:
[1] = AP1 Signaling Pathway (AID 357); details: ME-180 AP-1-bla reporter, EGF-induced, beta-lactamase ratio, 5 h; at 17.2 µM (top of the series) unless noted;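 note: ME-180 reporter cells stimulated with EGF at its EC50 level; % is set by controls: 0 for no effect and ±100 for the full control effect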
How it was run: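 A ratiometric CCF4 readout (405 nm excitation; 460 and 530 nm emission) quantified AP-1-driven beta-lactamase in ME-180 cells after 5 h with compound and EC50 EGF; AC50 values were derived for activators and inhibitors.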

[2] = NFAT Signaling Pathway (AID 444); details: Jurkat NFAT-bla M1, carbachol, beta-lactamase ratio, 5 h; at 17.2 µM (top of the series) unless noted;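 note: carbachol stimulus at about its EC50 of 1 µM final; % is set by controls: 0 for no effect and ±100 for the full control effect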
How it was run: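 Read-out: CCF4 FRET ratio (460 nm/530 nm) after 1 h RT dye loading, used for %activity and AC50 from titration series. Cells: Jurkat NFAT-β-lactamase/M1 line, treated with compound plus 1 uM carbachol for 5 h, 37 °C.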

[3] = Stat Signaling Pathway (AID 446); details: ME-180 (cervical carcinoma) SIE beta-lactamase reporter, IL-6 stimulated, 5 h; at 17.2 µM (top of the series) unless noted;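 note: ME-180 cervical cancer cells given 40 pM IL-6 alongside compound; SIE-controlled beta-lactamase reporter measured as 460/530 nm FRET emission ratio; % is set by controls: 0 for no effect and ±100 for the full control effect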
How it was run: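 Overnight-plated ME-180 cells bearing a STAT Inducible Element beta-lactamase reporter; 5 h co-exposure to compound and 40 pM IL-6; values normalized to 300 pM IL-6 and 125 nM JAK inhibitor controls.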

[4] = target: Glucocorticoid receptor (Homo sapiens) (UniProt P04150); test: GR-GFP Redistribution (AID 450;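 active = compounds whose dose series gives a full or clear partial fitted curve of increased nuclear translocation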; note: potency is the fitted concentration of half-maximal effect)
Chain of Glucocorticoid receptor (Homo sapiens) (P04150 whole entry, looked up): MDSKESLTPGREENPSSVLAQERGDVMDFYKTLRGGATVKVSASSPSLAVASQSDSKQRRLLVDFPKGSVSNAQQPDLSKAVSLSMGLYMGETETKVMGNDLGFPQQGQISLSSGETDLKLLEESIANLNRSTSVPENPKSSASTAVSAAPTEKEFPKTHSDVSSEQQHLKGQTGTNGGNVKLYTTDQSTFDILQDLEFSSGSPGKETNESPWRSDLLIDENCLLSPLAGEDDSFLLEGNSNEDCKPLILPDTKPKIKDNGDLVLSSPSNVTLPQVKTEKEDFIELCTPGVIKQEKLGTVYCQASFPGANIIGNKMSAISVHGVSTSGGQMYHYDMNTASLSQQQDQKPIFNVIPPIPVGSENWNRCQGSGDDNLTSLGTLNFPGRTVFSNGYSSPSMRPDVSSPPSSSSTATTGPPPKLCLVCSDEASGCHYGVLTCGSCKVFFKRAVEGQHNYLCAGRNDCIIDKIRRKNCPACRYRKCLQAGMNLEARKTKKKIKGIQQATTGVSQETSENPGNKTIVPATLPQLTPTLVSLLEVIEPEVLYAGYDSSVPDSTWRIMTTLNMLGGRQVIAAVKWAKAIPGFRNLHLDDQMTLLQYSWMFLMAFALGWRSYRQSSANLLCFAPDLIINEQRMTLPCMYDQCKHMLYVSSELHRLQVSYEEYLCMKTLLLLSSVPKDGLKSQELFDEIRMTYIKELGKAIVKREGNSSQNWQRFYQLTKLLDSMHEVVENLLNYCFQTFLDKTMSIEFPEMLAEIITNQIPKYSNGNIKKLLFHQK

c1coc(CNc2ncnc3ccccc23)c1
inactive: activity change, negative = inhibition [1] -22.1% | activity change, negative = inhibition [2] -14.7% | activity, negative = inhibition [3] -18.3% | Potency [4] > 20.6 µM

O=c1[nH]cnc2c1cnn2Cc1ccccc1
inactive: activity change, negative = inhibition [1] 2.81% | activity change, negative = inhibition [2] -7.78% | activity, negative = inhibition [3] 6.19% | Potency [4] > 20.6 µM

CC(O)c1n(C)c(Cl)c[n+]1C (centres undefined)
inactive: activity change, negative = inhibition [1] 0.68% | activity change, negative = inhibition [2] -4.99% | activity, negative = inhibition [3] -4.96% | Potency [4] > 20.6 µM

COc1cc(-c2nn3c(-c4ccccn4)nnc3s2)cc(OC)c1OC
inactive: activity change, negative = inhibition [1] 1.69% | activity change, negative = inhibition [2] 10.9% | activity, negative = inhibition [3] 1.47% | Potency [4] > 20.6 µM

CCC(C(=O)Nc1nccs1)(C(F)(F)F)C(F)(F)F
inactive: activity change, negative = inhibition [1] 0.462% | activity change, negative = inhibition [2] 11.5% | activity, negative = inhibition [3] -9.76% | Potency [4] > 20.6 µM

CN(C)c1ccc(C=NCC2(O)CCOC(C)(C)C2)cc1 (centres undefined)
inactive: activity change, negative = inhibition [1] -0.248% | activity change, negative = inhibition [2] -9.77% | activity, negative = inhibition [3] 8.53% | Potency [4] > 20.6 µM

CC(=O)NC1(C(F)(F)F)C(=O)Nc2c1c(=O)n(C)c(=O)n2C (centres undefined)
inactive: activity change, negative = inhibition [1] 21.1% | activity change, negative = inhibition [2] 7.97% | activity, negative = inhibition [3] 0.854% | Potency [4] > 20.6 µM

COCCOC(=O)C1=C(C)OC(N)=C(C#N)C1c1ccco1 (centres undefined)
inactive: activity change, negative = inhibition [1] 0.22% | activity change, negative = inhibition [2] -14.6% | activity, negative = inhibition [3] -4.05% | Potency [4] > 20.6 µM

c1ccc(Cc2nn[nH]n2)cc1
inactive: activity change, negative = inhibition [1] 7.13% | activity change, negative = inhibition [2] -3.11% | activity, negative = inhibition [3] 8.05% | Potency [4] > 20.6 µM

CC1(C)CC(=O)C(C=Nc2ccc(Cl)cn2)=C(O)C1
inactive: activity change, negative = inhibition [1] -10.2% | activity change, negative = inhibition [2] 17.4% | activity, negative = inhibition [3] 21.1% | Potency [4] > 20.6 µM

Cc1ccc(-n2nc3cc(Cl)c(NC(=O)c4ccco4)cc3n2)cc1
inactive: activity change, negative = inhibition [1] 28.5% | activity change, negative = inhibition [2] -3.83% | activity, negative = inhibition [3] -1.11% | Potency [4] > 20.6 µM

CCc1ccc(NC(=O)CSC2=C(C#N)C(c3ccco3)C3=C(CCCC3=O)N2)cc1 (centres undefined)
inactive: activity change, negative = inhibition [1] -12.8% | activity change, negative = inhibition [2] -17.6% | activity, negative = inhibition [3] -16.5% | Potency [4] > 20.6 µM

Cc1nc(NCc2ccccc2)c(C(N)=O)c2c1COC(C)(C)C2
inactive: activity change, negative = inhibition [1] 1.8% | activity change, negative = inhibition [2] 9.09% | activity, negative = inhibition [3] 6.9% | Potency [4] > 20.6 µM

CC(NC(=O)NCCCn1ccnc1)(C(F)(F)F)C(F)(F)F
inactive: activity change, negative = inhibition [1] 18.8% | activity change, negative = inhibition [2] -6.4% | activity, negative = inhibition [3] 5.85% | Potency [4] > 20.6 µM

CCCCCCn1c(C(C)O)nc2ccccc21 (centres undefined)
inactive: activity change, negative = inhibition [1] 0.304% | activity change, negative = inhibition [2] 5.62% | activity, negative = inhibition [3] -3.73% | Potency [4] > 20.6 µM

O=C(C(c1ccccc1)N1CCOCC1)N1CCOCC1 (centres undefined)
inactive: activity change, negative = inhibition [1] 27.9% | activity change, negative = inhibition [2] 7.74% | activity, negative = inhibition [3] 13.8% | Potency [4] > 20.6 µM

O=C1CCCN1c1ccc(S(=O)(=O)NCc2ccco2)cc1
inactive: activity change, negative = inhibition [1] 1.18% | activity change, negative = inhibition [2] -10.1% | activity, negative = inhibition [3] 2.23% | Potency [4] > 20.6 µM

COc1ccc(C(=O)Cn2c(N3CCCCC3)nc3c2c(=O)n(C)c(=O)n3C)cc1OC
inactive: activity change, negative = inhibition [1] 14.7% | activity change, negative = inhibition [2] 21% | activity, negative = inhibition [3] -0.755% | Potency [4] > 20.6 µM

Cc1cc(C)c(NC(=O)OCCN2CCOCC2)c(C)c1
inactive: activity change, negative = inhibition [1] 4.21% | activity change, negative = inhibition [2] -5.81% | activity, negative = inhibition [3] 5.25% | Potency [4] > 20.6 µM

CCOC(=O)C1CCCN(c2nc3ccccc3nc2C(C#N)C(=O)OC(C)COC)C1 (centres undefined)
inactive: activity change, negative = inhibition [1] -5.69% | activity change, negative = inhibition [2] -5.6% | activity, negative = inhibition [3] -14.5% | Potency [4] > 20.6 µM

CCC1=Nc2ccccc2NC2=C1C(=O)CCC2
inactive: activity change, negative = inhibition [1] 16.1% | activity change, negative = inhibition [2] -0.948% | activity, negative = inhibition [3] -3.13% | Potency [4] > 20.6 µM

Cc1ccc(C(=O)C2=C(O)C(=O)N(CCN3CCOCC3)C2c2ccccn2)o1 (centres undefined)
inactive: activity change, negative = inhibition [1] -1.65% | activity change, negative = inhibition [2] 8.69% | activity, negative = inhibition [3] 5.67% | Potency [4] > 20.6 µM

c1ccc(-c2nnc3n2N=C(c2ccc4c(c2)OCO4)CS3)nc1
inactive: activity change, negative = inhibition [1] 2.99% | activity change, negative = inhibition [2] 19.9% | activity, negative = inhibition [3] -6.24% | Potency [4] > 20.6 µM

O=C(CC(c1ccco1)S(=O)(=O)c1ccccc1)c1ccc(F)cc1 (centres undefined)
inactive: activity change, negative = inhibition [1] -0.192% | activity change, negative = inhibition [2] -1.61% | activity, negative = inhibition [3] -7.8% | Potency [4] > 20.6 µM

Cc1ccc(Cn2ncc3c(N4CCOCC4)ncnc32)cc1
inactive: activity change, negative = inhibition [1] -2.95% | activity change, negative = inhibition [2] 19.3% | activity, negative = inhibition [3] 3.94% | Potency [4] > 20.6 µM

C=C(C)CN(CC)CCC(=O)Nc1ccc(OC)cc1OC
inactive: activity change, negative = inhibition [1] -7.43% | activity change, negative = inhibition [2] 3.18% | activity, negative = inhibition [3] 6.14% | Potency [4] > 20.6 µM
